Assay [1] concerns the target Albumin (Bos taurus) (UniProt P02769). Description: compounds binding labelled BSA control protein – biochemical, small-molecule microarray, Alexa647 label, 635/667 nm fluorescence, artefact control for SMM control protein annotation, profiling panel (AID 1118).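 Also: score merges 667 nm emission intensity and signal-to-noise per printed compound spot.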 The conditions noted are these: BSA-A647 binding, fluorescence 635 nm, higher = more signal.
The nature of assay [2]: probe aXIP binding to arrayed compounds – biochemical, NeuroSMM set, 635/667 nm fluorescence, primary screen (AID 1119).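 Also: probe is the protein aXip251-270 applied at 1 µg/mL to compound-printed slides; binding of probe to printed compounds measured as 667 nm fluorescence plus signal to noise.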 The conditions noted are these: small-molecule microarray, higher = more signal, called active from +8 up or from −8 down.
Assay [3] can be described thus: probe aNOTCH3 binding on compound microarray – biochemical, small-molecule microarray, 635/667 nm fluorescence, primary screen (AID 1120).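 Also: probe is a biotin-tagged antibody raised against NOTCH3 rather than NOTCH3 protein; score merges spot fluorescence near 667 nm with spot signal to noise.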 The conditions noted are these: higher = more signal.
The nature of assay [4]: probe aNOTCH2 binding on compound microarray – biochemical, small-molecule microarray, 635/667 nm fluorescence, primary screen (AID 1121).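 Also: score merges feature fluorescence read at 667 nm with its signal to noise.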 The conditions noted are these: higher = more signal.
The target of assay [5] is Carbonic anhydrase 2 (Homo sapiens) (UniProt P00918). Description: compounds binding carbonic anhydrase 2 – biochemical, small-molecule microarray, Alexa647-labelled CAII, profiling panel (AID 1122). The conditions noted are these: CAII-A647 binding fluorescence, higher = more signal.
A short description of assay [6]: COS7 lysate on small-molecule microarray, probe aHis, 635 nm (AID 1123).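 Also: z-score combines 667nm fluorescence intensity with signal-to-noise per printed compound spot.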 To be noted: COS7 cell lysate, fluorescence, higher = more signal.
Assay [7] in a line: probe aLAP1 signal on lysate-treated microarray – cell lysate, small-molecule microarray, COS7 lysate, primary screen (AID 1124).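 Also: lysate comes from COS7 cells expressing LAP1 and is applied at 0.3 µg/mL; score merges spot fluorescence near 667 nm with signal-to-noise over triplicate slides.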 To be noted: probe aLAP1, fluorescence, higher = more signal.
Assay [8] has as its system Sam68 (KHDRBS1). Nature of the assay: compounds binding KHDRBS1 protein – biochemical, small-molecule microarray, 635 nm fluorescence, primary screen (AID 1125).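 Also: score merges 667 nm channel intensity with signal to noise over triplicate slides.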 The conditions noted are these: higher = more signal.
Assay [9] concerns Chordin-like protein 2 (CHRDL2). Description: compounds binding chordin-like 2 – biochemical, small-molecule microarray, 635 nm fluorescence, primary screen (AID 1126).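 Also: printed compound slides probed with Chrdl2 protein at 4 µg/mL for 1 h at 4 C; score merges 667 nm emission intensity with signal to noise over three replicate slides.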 The conditions noted are these: fluorescence 635 nm, higher = more signal.
Assay [10] concerns the target Concanavalin-A (Canavalia ensiformis) (UniProt P02866). Description: compounds binding concanavalin A lectin – biochemical, small-molecule microarray, Alexa647 label, 635 nm, artefact control for SMM control protein annotation, primary screen (AID 1127).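 Also: z combines 667 nm emission intensity with signal-to-noise across three replicate slides.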 The conditions noted are these: ConA-A647 binding fluorescence, higher = more signal.
Assay [11] is described as follows: compounds binding Alexa647 anti-His antibody – biochemical, small-molecule microarray, 635 nm fluorescence, artefact control for SMM control protein annotation, primary screen (AID 1128).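 Also: score merges feature fluorescence with signal-to-noise for each printed compound spot.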 To be noted: higher = more signal.
In assay [12] the test system is Human papillomavirus type 1a E7 protein (residues 1-88). Nature of the assay: HPV1a E7 small-molecule binders, primary screen, biochemical, small-molecule microarray, residues 1-88, 635 nm (AID 1129). To be noted: small-molecule microarray binding, fluorescence 635 nm; higher = more signal.
Assay [13] concerns the target Focal adhesion kinase 1 (Homo sapiens) (UniProt Q05397). Nature of the assay: PTK2 protein binding on printed compound slides – biochemical, small-molecule microarray, 635/667 nm fluorescence, BSA, DTT, primary screen (AID 1130).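 Also: composite of spot emission at 667 nm and signal to noise over triplicate slides.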 To be noted: 635 nm fluorescence, higher = more signal.
Assay [14] deals with Fibrinogen (Alexa647-labelled). Nature of the assay: Alexa647-fibrinogen binding to printed small molecules – biochemical, small-molecule microarray, 635/667 nm fluorescence, artefact control for SMM control-protein annotation, profiling panel (AID 1131).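 Also: z-score merges 667 nm fluorescence with per-spot signal-to-noise over triplicate slides.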 To be noted: fibrinogen-A647 binding fluorescence, higher = more signal.
Assay [15] has as its target Follistatin (Homo sapiens) (UniProt P19883). Description: FST protein binding to printed compounds – biochemical, small-molecule microarray, 635/667 nm fluorescence, primary screen (AID 1132). To be noted: 635 nm fluorescence, higher = more signal.
The target of assay [16] is Fibroblast growth factor 2 (Homo sapiens) (UniProt P09038). Description: basic fibroblast growth factor binding to printed compounds – biochemical, small-molecule microarray, 635/667 nm fluorescence, primary screen (AID 1133). The conditions noted are these: FGF2, fluorescence 635/667, higher = more signal.
A short description of assay [17]: JC-1 mitochondrial potential readout, lung cancer cells – cell-based, A549, JC-1 fluorescence, basal, 24 h, 100 nL, profiling panel (AID 1138).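 Also: A549 lung adenocarcinoma cells under basal conditions with no added stimulus; test concentration not given here.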 To be noted: higher = more signal.
Assay [18] deals with Lefty1. Nature of the assay: Lefty1 protein binding to printed compounds – biochemical, small-molecule microarray, 635/667 nm fluorescence, primary screen (AID 1139). The conditions noted are these: fluorescence 635/667, higher = more signal.
For assay [19], the system named is wheat germ agglutinin (Triticum aestivum), Alexa647-labelled. Description: Alexa647-WGA lectin binding to printed small molecules – biochemical, small-molecule microarray, 635/667 nm fluorescence, artefact control for SMM control-protein annotation, profiling panel (AID 1140).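 Also: score merges 667 nm feature emission with signal to noise over triplicate slides.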 The conditions noted are these: WGA-A647 binding, 635 nm fluorescence, higher = more signal.

Assay [20] addresses Luciferin 4-monooxygenase (Photinus pyralis) (UniProt P08659). Nature of the assay: inhibition of purified Photinus pyralis luciferase – biochemical, luminescence, purified enzyme, 2006 set, primary screen (AID 1141).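 Also: cell-free assay with purified firefly luciferase at 100 ng per well in PBS; test concentration not given here.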 The conditions noted are these: purified firefly luciferase, SteadyGlo luminescence, 30 min; higher = more signal, called active from +8 up or from −8 down.

Activity calls are given as the source filed them.

Chain of Concanavalin-A (Canavalia ensiformis) (P02866 whole entry, looked up): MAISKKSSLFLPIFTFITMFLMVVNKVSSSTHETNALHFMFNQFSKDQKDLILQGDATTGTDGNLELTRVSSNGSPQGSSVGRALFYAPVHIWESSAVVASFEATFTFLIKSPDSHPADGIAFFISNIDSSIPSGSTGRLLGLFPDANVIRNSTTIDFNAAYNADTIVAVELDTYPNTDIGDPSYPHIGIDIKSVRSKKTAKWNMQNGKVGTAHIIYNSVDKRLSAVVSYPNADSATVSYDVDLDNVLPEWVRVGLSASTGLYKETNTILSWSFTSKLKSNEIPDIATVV
Chain of Luciferin 4-monooxygenase (Photinus pyralis) (P08659 whole entry, looked up): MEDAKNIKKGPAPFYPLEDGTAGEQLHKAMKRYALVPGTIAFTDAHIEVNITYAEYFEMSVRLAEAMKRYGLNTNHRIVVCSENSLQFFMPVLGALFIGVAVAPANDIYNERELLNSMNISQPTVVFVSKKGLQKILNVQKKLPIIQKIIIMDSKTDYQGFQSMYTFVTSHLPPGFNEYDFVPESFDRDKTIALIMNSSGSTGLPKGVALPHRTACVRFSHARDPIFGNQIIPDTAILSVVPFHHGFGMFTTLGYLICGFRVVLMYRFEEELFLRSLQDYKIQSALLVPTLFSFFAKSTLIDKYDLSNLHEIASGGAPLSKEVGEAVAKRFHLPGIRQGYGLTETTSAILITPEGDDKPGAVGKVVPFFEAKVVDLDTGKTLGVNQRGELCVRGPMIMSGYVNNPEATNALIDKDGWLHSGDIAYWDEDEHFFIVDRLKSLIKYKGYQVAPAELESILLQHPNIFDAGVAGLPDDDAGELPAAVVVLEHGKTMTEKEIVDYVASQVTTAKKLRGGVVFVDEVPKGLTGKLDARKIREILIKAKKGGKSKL
Chain of Albumin (Bos taurus) (P02769 whole entry, looked up): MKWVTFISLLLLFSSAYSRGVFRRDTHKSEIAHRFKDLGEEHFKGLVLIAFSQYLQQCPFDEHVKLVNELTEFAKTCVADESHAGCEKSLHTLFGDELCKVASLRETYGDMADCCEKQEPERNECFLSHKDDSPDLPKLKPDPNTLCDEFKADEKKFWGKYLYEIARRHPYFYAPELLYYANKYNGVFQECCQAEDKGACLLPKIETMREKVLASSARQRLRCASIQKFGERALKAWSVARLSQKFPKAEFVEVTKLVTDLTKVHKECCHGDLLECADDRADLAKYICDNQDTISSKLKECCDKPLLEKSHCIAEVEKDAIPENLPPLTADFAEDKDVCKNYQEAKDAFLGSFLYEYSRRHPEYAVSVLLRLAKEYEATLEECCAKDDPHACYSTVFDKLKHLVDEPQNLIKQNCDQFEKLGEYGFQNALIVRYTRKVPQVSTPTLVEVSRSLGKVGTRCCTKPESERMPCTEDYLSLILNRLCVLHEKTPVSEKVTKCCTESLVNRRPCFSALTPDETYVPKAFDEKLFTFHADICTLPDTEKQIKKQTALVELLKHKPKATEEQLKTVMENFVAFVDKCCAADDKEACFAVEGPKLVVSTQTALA
Chain of Fibroblast growth factor 2 (Homo sapiens) (P09038 whole entry, looked up): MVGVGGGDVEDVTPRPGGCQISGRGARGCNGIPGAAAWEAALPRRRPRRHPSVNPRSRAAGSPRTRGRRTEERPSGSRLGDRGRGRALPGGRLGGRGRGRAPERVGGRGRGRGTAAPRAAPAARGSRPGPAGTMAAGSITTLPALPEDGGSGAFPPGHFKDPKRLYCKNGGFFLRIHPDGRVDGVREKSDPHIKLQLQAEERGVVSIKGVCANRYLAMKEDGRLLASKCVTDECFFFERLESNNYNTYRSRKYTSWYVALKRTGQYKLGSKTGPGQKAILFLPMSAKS
Chain of Follistatin (Homo sapiens) (P19883 whole entry, looked up): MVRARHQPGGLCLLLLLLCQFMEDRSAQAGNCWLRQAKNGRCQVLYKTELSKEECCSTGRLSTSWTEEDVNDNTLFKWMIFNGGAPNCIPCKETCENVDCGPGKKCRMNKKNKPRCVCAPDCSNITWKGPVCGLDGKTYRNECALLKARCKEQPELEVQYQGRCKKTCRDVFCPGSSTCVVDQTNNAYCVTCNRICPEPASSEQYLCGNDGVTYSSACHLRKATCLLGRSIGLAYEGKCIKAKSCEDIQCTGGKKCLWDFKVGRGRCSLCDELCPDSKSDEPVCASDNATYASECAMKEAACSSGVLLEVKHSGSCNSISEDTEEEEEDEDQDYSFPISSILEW
Chain of Focal adhesion kinase 1 (Homo sapiens) (Q05397 whole entry, looked up): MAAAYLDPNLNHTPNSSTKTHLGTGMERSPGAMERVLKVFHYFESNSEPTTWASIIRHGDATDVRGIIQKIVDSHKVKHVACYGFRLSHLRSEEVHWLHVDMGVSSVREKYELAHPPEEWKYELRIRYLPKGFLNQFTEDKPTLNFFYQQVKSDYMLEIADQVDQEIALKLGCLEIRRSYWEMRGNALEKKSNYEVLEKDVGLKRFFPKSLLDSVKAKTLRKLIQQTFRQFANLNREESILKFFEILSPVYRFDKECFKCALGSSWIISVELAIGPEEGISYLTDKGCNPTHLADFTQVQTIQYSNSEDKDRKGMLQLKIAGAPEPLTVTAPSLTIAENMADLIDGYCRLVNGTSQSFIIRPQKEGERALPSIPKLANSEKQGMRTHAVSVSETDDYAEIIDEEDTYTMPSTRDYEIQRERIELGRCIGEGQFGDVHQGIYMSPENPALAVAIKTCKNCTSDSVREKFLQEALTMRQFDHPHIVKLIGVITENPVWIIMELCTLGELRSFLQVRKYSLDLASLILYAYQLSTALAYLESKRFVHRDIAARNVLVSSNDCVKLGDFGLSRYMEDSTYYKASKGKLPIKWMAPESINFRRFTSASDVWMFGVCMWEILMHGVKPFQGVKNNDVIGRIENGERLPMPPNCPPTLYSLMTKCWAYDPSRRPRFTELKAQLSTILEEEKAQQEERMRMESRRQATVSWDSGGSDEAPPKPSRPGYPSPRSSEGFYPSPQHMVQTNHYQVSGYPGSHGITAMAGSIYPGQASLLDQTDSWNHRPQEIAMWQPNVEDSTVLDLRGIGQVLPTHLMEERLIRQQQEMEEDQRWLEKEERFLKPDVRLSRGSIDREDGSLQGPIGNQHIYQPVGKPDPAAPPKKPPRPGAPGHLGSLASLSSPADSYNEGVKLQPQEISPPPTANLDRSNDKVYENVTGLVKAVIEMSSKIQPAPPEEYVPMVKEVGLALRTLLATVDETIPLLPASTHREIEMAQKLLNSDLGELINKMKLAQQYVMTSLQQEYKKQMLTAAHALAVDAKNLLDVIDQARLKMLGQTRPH

As to `[N-]=[N+]=Nc1ccccc1C[C@@]1(C(=O)O)N=C(c2ccc(OCCCO)cc2)O[C@@H]1c1ccccc1N=[N+]=[N-]`, the composite z-score was 0.612 in assay [1]; 0.126 in [3]; 0.13 in assay [4]; 0.457 in assay [5]; 2.49 in assay [6]; 1.66 in assay [7]. Moreover, the composite z-score is 1.3 in assay [8]; -0.91 in assay [9]; 1.15 in assay [10]; 2.68 in assay [11]; 1.25 in assay [12]; 0.968 in assay [13]. Moreover, the composite z-score in [14] was 0.963; in assay [15] it was 0.46; in assay [16] it was -0.606; in assay [18], -0.817; in [19] it was 1.44. The composite Z-score in [2] is 0.95 (inactive). The values for the z-score in assay [17] and in assay [20] were 0.125 and -5.43 (inactive), respectively.
For the compound `CS(=O)(=O)CCOC(=O)C1=CC(CCCO)=CC(C2CC2)N(Cc2cccc(OC(F)(F)F)c2)C=C1C(=O)OCCS(C)(=O)=O` (stereo not given), the composite z-score in assay [1] is 0.42; in assay [3], 0.0311; in assay [4], -0.133; in assay [5], 0.751; in assay [6], 1.16; in [7] it was -0.0318. In addition, the composite z-score in assay [8] was 1.33; in [9], -0.316; in assay [10], 0.244; in assay [11] it was 1.96; in assay [12] it was 0.852; in assay [13], 0.386. Further, the composite z-score in assay [14] was 0.701; in [15], -0.0478; in assay [16], -0.256; in assay [18], 0.126; in assay [19] it was 0.927. Also, the composite Z-score in [2] is 3.23 (inactive). In addition, the values for the z-score in assay [17] and in assay [20] were 1.62 and -1.6 (inactive), respectively.
Consider `C=C(COC)C(=O)CC[C@H](OC(=O)c1cccnc1)c1ccc(CO)o1`, for which the composite z-score in assay [1] was 0.0617; in assay [3] it was 0.0225; in assay [4], -0.0569; in assay [5], 0.317; in [6] it was -0.22; in [7], -0.237. Further, the composite z-score in [8] was 0.558; in assay [9] it was 0.686; in assay [10], 0.695; in [11], 0.784; in assay [12], 0.113; in assay [13], -0.163. In addition, the composite z-score in [14] amounted to 0.978; in assay [15] it was 1.34; in assay [16], 1.26; in [18], 1.15; in [19] it was 0.264. Besides, the composite Z-score in assay [2] is -0.496 (inactive). In addition, the z-score in assay [17] is -0.595; in assay [20], -0.721 (inactive).
For `COC(=O)[C@@]1(Cc2ccc(OC)cc2)[C@H]2c3cc(C(=O)N4CCCC4)n(Cc4ccc(S(C)(=O)=O)cc4)c3C[C@H]2CN1C(=O)c1ccccc1`, the composite z-score in assay [1] is 1.03; in [3] it was 0.264; in [4], 0.36; in assay [5], 0.583; in [6] it was 2.22; in [7], -0.272. Besides, the composite z-score in [8] was 0.838; in [9] it was -0.737; in [10], 0.417; in assay [11], 0.486; in assay [12] it was 1.26; in assay [13], 0.721. In addition, the composite z-score in assay [14] was 0.996; in assay [15], 0.0078; in assay [16], -0.184; in assay [18] it was -0.0956; in assay [19] it was 0.479. Moreover, in assay [2], the composite Z-score was 0.602 (inactive). Besides, the z-score was 1.26 in [17] and 0.922 (inactive) in assay [20].
In the case of `COc1ccc([Si](C)(C)[C@H]2[C@H](CC(=O)N3CCC[C@H]3CO)O[C@@]3(C(=O)N(Cc4ccc(N5CCC5=O)cc4)c4ccccc43)[C@@H]2C)cc1`, the composite z-score in assay [1] was 0.669; in assay [3], -0.0182; in assay [4] it was -0.147; in assay [5] it was 0.474; in [6] it was 2.24; in assay [7] it was 0.568. The composite z-score in [8] was 1.3; in assay [9] it was 1.25; in assay [10] it was 1.13; in assay [11], 1.54; in assay [12] it was 1.19; in assay [13], 0.559. In addition, the composite z-score in assay [14] amounted to 0.898; in assay [15], 1.35; in assay [16], 1.73; in [18], 1.56; in [19] it was 0.211. For the same compound, in [2], the composite Z-score is 0.156 (inactive). Also, the z-score in assay [17] was 1.51; in [20], -0.509 (inactive).

The record behind these values is PubChem BioAssay.
